An excerpt weighted towards active compounds, which were near 2.8% of everything screened.
mut p53 SMM: binders of human mutant p53. AID 624136. calls only. small molecule microarray binding, anti-GST fluorescence. 17,000 tested, 0.4% active;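 active = compounds whose four printed spots each glow above background more than chance allows, each with a p-value under 7%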
STAT3 SMM: binds human STAT3 on microarray; 17,000 tested, 0.2% active; calls only; P40763; AID 624138; Small molecule microarray, His-STAT3 binding, anti-His fluorescence;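 active = compounds whose four printed spots each show fluorescence over background unusually high for their array block, chance value under 7%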
NFkB SMM: binds human NF-kappa-B p105 on microarray; P19838; Small molecule microarray, anti-His fluorescence binding; calls only; 17,000 tested, 1.3% active; AID 624139;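 active = spot fluorescence over background significantly raised, with a chance value under 7% in all four replicate spots of the compound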;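 note: probe protein is his-tagged human p50 processed subunit at 1 µg/ml; raw spot fluorescence signals with no normalization applied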
Target sequence (P19838 1-433 limits assumed): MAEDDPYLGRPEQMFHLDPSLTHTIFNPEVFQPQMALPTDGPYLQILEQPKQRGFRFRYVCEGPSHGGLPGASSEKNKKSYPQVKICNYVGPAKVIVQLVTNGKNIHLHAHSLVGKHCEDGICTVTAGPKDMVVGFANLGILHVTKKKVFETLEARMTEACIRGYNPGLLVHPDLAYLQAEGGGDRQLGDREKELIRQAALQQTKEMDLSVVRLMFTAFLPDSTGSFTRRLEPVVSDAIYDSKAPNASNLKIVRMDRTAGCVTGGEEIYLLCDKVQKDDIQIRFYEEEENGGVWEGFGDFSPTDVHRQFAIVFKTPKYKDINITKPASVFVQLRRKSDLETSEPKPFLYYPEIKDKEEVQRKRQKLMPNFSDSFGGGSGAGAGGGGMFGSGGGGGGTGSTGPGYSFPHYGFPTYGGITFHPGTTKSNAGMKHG
p53 PUMA act: re-activators of the mutant p53 pathway. SW480 PUMA-promoter luciferase, p53 mutant reactivation. activation, % at 9.98 µM. 28,000 tested, 1.5% active. AID 624151; in the data active = activation above about 52%
Myc binder: binders of human c-Myc; 17,000 tested, 1.5% active; calls only; P01106; small molecule microarray, His-c-Myc binding, anti-His fluorescence;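 active = spot fluorescence over background with P-value below 7% in all four replicate spots, showing protein binding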;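 note: score is binary with 100 for all four spots passing and 0 otherwise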
* = called active by the depositor; i = inactive; . = no result given; + = active, no number.

SMILES	mut p53 SMM	STAT3 SMM	NFkB SMM	p53 PUMA act	Myc binder
Cc1ccc(S(=O)(=O)c2c(C)nn(C(C)(C)C)c2OC(=O)c2ccccc2Br)cc1	.	.	.	-20	.
COc1ccc(CN(C)C[C@H]2OCCCC[C@@H](C)Oc3ccc(NC(=O)Nc4c(C)noc4C)cc3C(=O)N([C@@H](C)CO)C[C@@H]2C)cc1	i	i	i	2	i
CN(c1ccc(OCC(=O)O)cc1)S(=O)(=O)c1ccc(F)cc1	i	i	+	-1	i
C/C=C/CC(C)C(O)C1C(=O)NC(CC)C(=O)N(C)CC(=O)N(C)C(CC(C)C)C(=O)NC(C(C)C)C(=O)N(C)C(CC(C)C)C(=O)NC(C)C(=O)NC(C)C(=O)N(C)C(CC(C)C)C(=O)N(C)C(CC(C)C)C(=O)N(C)C(C(C)C)C(=O)N1C (configuration not stated)	i	i	+	-2	.
C[C@H](CO)N1C[C@H](C)[C@H](CN(C)S(C)(=O)=O)OCCCC[C@H](C)Oc2ccc(NS(=O)(=O)c3ccccc3)cc2C1=O	i	i	+	4	i
Cc1ccc(S(=O)(=O)NCCNc2ccc([N+](=O)[O-])cc2)cc1	i	i	i	12	i
COc1cc2c(cc1OC)CN(C(=O)[C@H]1[C@@H]3C(=O)O[C@@H](c4ccccc4)[C@@H](c4ccccc4)N3[C@@H](c3ccc(OCCO)cc3)[C@]13C(=O)Nc1ccc(C#CC4=CCCCC4)cc13)CC2	i	i	+	.	i
C[C@@H]1CCCCO[C@@H](CN(C)C(=O)Nc2cccc3ccccc23)[C@H](C)CN([C@H](C)CO)C(=O)c2cc(NC(=O)Nc3ccc(F)cc3)ccc2O1	i	i	+	.	+
Cc1ccc(NC(=O)CCCOc2ccccc2)c([N+](=O)[O-])c1	.	.	.	79*	.
CCn1c(SCC(=O)Nc2ccc(F)cc2)nnc1-c1cccs1	.	.	.	17	.
C[C@H](CO)N1C[C@H](C)[C@H](CN(C)C(=O)Nc2ccc(C(F)(F)F)cc2)Oc2c(NC(=O)NC3CCCCC3)cccc2C1=O	i	i	i	-19	i
Cc1ccc(-c2cc(C(=O)NCc3cccnc3)c3cc(Br)ccc3n2)cc1	.	.	.	67*	.
O=C(CSc1nnc(-c2ccc(Cl)cc2)o1)Nc1ccccc1C(F)(F)F	.	.	.	68*	.
Cc1cccc(OCC(=O)Nc2cccc(-c3nc4ccccc4s3)c2)c1	.	.	.	59*	.
CCCCCCNC(=O)Nc1ccc(S(=O)(=O)Nc2ccc(CCNCC(O)COc3ccc(O)cc3)cc2)cc1 (configuration not stated)	i	i	i	-51	i
Cc1c(Br)c([N+](=O)[O-])nn1CC(=O)Nc1sc2c(c1C#N)CCC2	.	.	.	-17	.
OCCN(CCO)Cc1ccc(Br)cc1	+	i	i	-6	i
Cc1ccc(C(=O)Nc2cccc(NC(=O)COc3ccc(Br)cc3)c2)cc1	.	.	.	-18	.
CCNc1nc(SCC(N)=O)nc(N2CCOCC2)n1	.	.	.	3	.
Cc1ccc(C)c(OCC(=O)Nc2cccc(-c3nc4ccccc4o3)c2)c1	.	.	.	-4	.
CN(C(=S)Nc1ccccc1)C1CCC(C2OCCO2)CC1O (configuration not stated)	.	.	.	0	.
C[C@H](CO)N1C[C@H](C)[C@@H](CN(C)C(=O)CCC(F)(F)F)OCCCC[C@H](C)Oc2ccc(NS(=O)(=O)c3ccc(F)cc3)cc2C1=O	i	i	+	.	+
CC(C)OC(=O)c1cn(Cc2c(F)cccc2F)c2sc(-c3ccc(NC(=O)C(C)C)cc3)c(CN(C)Cc3ccccc3)c2c1=O	i	i	+	-51	+
C=CCn1c(SCC(=O)O)nnc1-c1ccccc1	.	.	.	3	.
Cc1cc([N+](=O)[O-])ccc1NC(=O)CSc1nnc(-c2ccccc2)o1	.	.	.	67*	.
Cc1cc(C)c(C#N)c(SCC(=O)Nc2ccc(C(N)=O)cc2)n1	.	.	.	105*	.
